# Experimental data reported in ChEMBL document CHEMBL3433997, “St. Jude Leishmania screening dataset” (2016).
# Values joined by “and” are separate entries in the source; they are usually repeats but may differ in a detail not shown here. Equal values may be shown once.
# Biological target: Hexose transporter 1 (Plasmodium falciparum) (UniProt O97467)
# Experiment: ST_JUDE_LEISH: Cytotoxicity at 2uM final concentration against transgenic Leishmania Mexicana promastigotes LmPfHT that are glucose transport deficient and complemented with the Plasmodium falciparum hexose transporter. Activity is measured by DNA content using SYBR green in vitro
# Format: functional
row,Structure (SMILES),inhibition
1,O=C(Nc1ccccc1C(F)(F)F)NC1CCC(CN2CCC(c3c[nH]c4ccccc34)CC2)CC1 (centres undefined),4.94% and 7.06%
2,CCCCCc1cc(O)c2c(c1)OC(C)(C)CC2C1=CCN(Cc2cnc3ccccc3c2)CC1 (centres undefined),1.25%
3,CO[C@@H]1C[C@@H](C(=O)Nc2ccccc2)N(c2ccc(C#N)c3ccccc23)C1,5.45%
4,CCCCn1c(C)c(C(=O)OCC)c2cc(OC(C)=O)c(Br)cc21,1.76%
5,CN(C)CCC(=O)c1ccccc1,4.48%
6,CNC(=O)c1ccc2[nH]cc(C3CCN(CC4CCC(NC(=O)/C=C/c5ccccc5Cl)CC4)CC3)c2c1 (centres undefined),9.61%
7,C=C[C@H]1CN2CC[C@H]1C[C@H]2[C@H](O)c1ccnc2ccccc12,1.87%
8,Cc1cc2ccc(CNCCc3ccccc3Br)cc2nc1N,2.77%
9,Cc1ccccc1CNCC(O)c1cccc(C(F)(F)F)c1 (centres undefined),2.2%
10,COc1cccc(CN2CCC(CCOC(c3ccccc3)c3ccccc3)CC2)c1O,-0.08%
11,COc1ccc(N(c2nc(-c3cc(Cl)ccc3Cl)cs2)C2CCNCC2)cc1,-0.12%
12,CC[C@H]1CN2CCc3cc(OC)c(OC)cc3[C@@H]2C[C@@H]1C[C@H]1NCCc2c1cc(OC)c(O)c2Cl,98.3%
13,CC(Cc1ccc(NC(=O)[C@H](C)NCCc2cccc(Cl)c2)cc1)NCCc1cccc(Cl)c1 (some centres undefined),0.1%
14,COC(=O)c1ccc(CC(C)NCC(O)c2cccc(C(F)(F)F)c2)cc1F (centres undefined),2.23%
15,CS(=O)(=O)Nc1ccc2[nH]cc(C3CCN(CC4CCC(NC(=O)/C=C/c5ccccc5Cl)CC4)CC3)c2c1 (centres undefined),1.23%
16,COc1ccc(C=CC(=O)N2CCC(CN3CCC(c4c[nH]c5ccccc45)CC3)CC2)cc1OC,0.91%
17,Cc1[nH]c2cc(F)ccc2c1C1=CCN(CCCCC2(C)C(=O)Nc3ccccc32)CC1 (centres undefined),1.23%
18,O=C(/C=C/c1ccc(Cl)c(Cl)c1)N1CCC(CN2C3CCC2CC(c2c[nH]c4ccccc24)C3)CC1 (centres undefined),1.51%
19,CC[C@H]1CN2CC[C@@H]1C[C@H]2[C@H](O)c1cc[n+]([O-])c2ccc(OC)cc12,-0.91%
20,CCCCCC(C)C(C)c1cc(O)c2c3c(c(=O)oc2c1)CN(Cc1ccccc1)CC3 (centres undefined),0.04%

row,Structure (SMILES),inhibition
1,CN1CC=C(c2c[nH]c3ccc(C(=O)c4nccs4)cc23)CC1,-1.47%
2,C/C=C1/CN2CC[C@H]1C[C@H]2[C@H](O)c1ccnc2ccc(O)cc12,-1.31%
3,CC(Cc1ccc(OCCCCOc2ccccc2)cc1)NCCCN1CCOCC1 (centres undefined),2.33%
4,CC[C@H]1CN2CCc3cc(OC)c(OC)cc3[C@@H]2C[C@@H]1C[C@H]1NCCc2c1cc(OC)c(O)c2I,96.6%
5,Cc1cccc(N2CCN(Cc3cc(Cl)ccc3O)CC2)c1C,1.18%
6,Cc1[nH]c2ccccc2c1C1=CCN(CCCCCNC(=O)/C=C/c2ccc(Cl)c(Cl)c2)CC1,5.72%
7,CC(Cc1ccc(-c2nc3ccccc3[nH]2)cc1)NCC(O)c1cccc(C(F)(F)F)c1 (centres undefined),-1.73%
8,C=Cc1cc(OC)c2c(c1)c(=O)oc1c2cc(OC)c2c(O)ccc([C@H]3O[C@H]([C@H](C)O)[C@H](O)[C@H]3O)c21,32.6%
9,COCC(=O)N(Cc1ccccc1-c1ccc(CNCCc2ccccc2)cc1)C1CCN(Cc2ccccc2)CC1,0.27%
10,CCOC(=O)c1ccc(CC(C)NCC(O)c2cccc(C(F)(F)F)c2)cc1 (centres undefined),-1.71%
11,CN(c1cc(NC(=O)c2cccs2)ccn1)C1CCN(Cc2cccc(F)c2)CC1,3%
12,Cc1ccc(C)c(N2CCN(Cc3ccccc3O)CC2)c1,1.02%
13,Cc1[nH]c2ccccc2c1C1CCN(CC2CCC(NC(=O)/C=C/c3ccc(Cl)c(Cl)c3)CC2)CC1 (centres undefined),6.35%
14,CC[C@H]1CN2CC[C@H]1C[C@H]2[C@H](O)c1cc(N2CCCC(CO)C2)nc2ccc(OC)cc12 (some centres undefined),1.73%
15,CC(C)CNCc1ccc(-c2ccc(CN(C(=O)Nc3ccccc3)C3CCN(Cc4ccccc4)CC3)cc2)cc1,2.41%
16,CN1CC=C(C=Cc2c[nH]c3ccccc23)CC1,2.14%
17,Cn1cc(CN2CCC(CCOC(c3ccccc3)c3ccccc3)CC2)cn1,9.95%
18,COc1ccc(CC(C)NCC(O)c2cccc(C(F)(F)F)c2)cc1F (centres undefined),1.15%
19,CCCCCCC(C)(C)c1cc(O)c2c(c1)OC(C)(C)c1ccncc1-2,0.83%
